Hits are enriched below; roughly 11% of the tested compounds scored in any of these assays.
FBPA coupling cs – inhibits coupling enzyme system, counter-screen for aldolase hits | coupling enzyme system counterscreen, AmpLite Red fluorescence | activity change, negative = inhibition, % at 58.2 µM, hits read low | 290,000 compounds, 0.67% hits | AID 2472; in the data active means activity change below about -30%
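Fluorescence at 525 nm excitation and 598 nm emission measured inhibition of the coupled detection system without aldolase. Compounds (at 57.5 uM final) were preincubated 10 min at room temperature with coupling enzyme reagent before a 20 min substrate/AmpLite Red step.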
Tau fibril FP – inhibitors of human tau fibril formation; K18 P301L tau heparin fibrillization, Alexa594 FP, 6 h; 280,000 compounds, 0.39% hits; Potency, µM (doses to about 57.7 µM), without a hit: at the highest dose activity, negative = inhibition, most hits filed as inhibitors; P10636; further: potency means the concentration at half of the fitted maximal effect; nearly all actives have a fitted effect of over 55% in size
Target sequence (P10636 561-689 P618L limits assumed): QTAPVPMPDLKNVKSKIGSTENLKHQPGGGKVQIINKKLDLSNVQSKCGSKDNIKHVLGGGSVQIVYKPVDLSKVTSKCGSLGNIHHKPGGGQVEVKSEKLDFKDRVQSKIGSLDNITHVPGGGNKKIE
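Compound effects on tau fibrillization are measured by Alexa 594 fluorescence polarization (ex 555, em 632 nm). K18 P301L tau is used at 15 uM with 0.24 uM labeled tracer, and 20 uM heparin induces aggregation over 6 hr at 37 C.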
Tau fibril ThT – blocks human tau fibril formation measured by thioflavin T | P10636 | 270,000 compounds, 2.1% hits | recombinant tau K18 P301L, heparin-induced fibrillization, ThT fluorescence | Potency, µM (top dose mostly 57.4 µM), inactives show top-dose activity, negative = inhibition, hits mostly inhibitors; further: potency means the concentration at half of the fitted maximal effect; nearly all actives have a fitted effect of over 55% in size
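Tau K18 P301L fragment (15 uM unlabeled plus 0.24 uM Alexa 594-labeled) in 100 mM sodium acetate pH 7 with compound, fibrillization induced by 20 uM heparin for 6 hr at 37 C. Thioflavin T (30 uM) added, fluorescence read after 1 hr (ex 450, em 510 nm).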
G9a inh – inhibitors of human histone lysine methyltransferase G9a | Q96KQ7 | G9a H3K9 monomethylation, AlphaScreen, 2 h | Potency, µM (titrated, usually from 102 µM), inactives show top-dose activity, negative = inhibition, actives largely listed as inhibitors | 350,000 compounds, 8.8% hits; further: potency means the concentration at half of the fitted maximal effect; nearly all actives have a fitted effect of over 75% in size
Target sequence (Q96KQ7 913-1193 limits assumed): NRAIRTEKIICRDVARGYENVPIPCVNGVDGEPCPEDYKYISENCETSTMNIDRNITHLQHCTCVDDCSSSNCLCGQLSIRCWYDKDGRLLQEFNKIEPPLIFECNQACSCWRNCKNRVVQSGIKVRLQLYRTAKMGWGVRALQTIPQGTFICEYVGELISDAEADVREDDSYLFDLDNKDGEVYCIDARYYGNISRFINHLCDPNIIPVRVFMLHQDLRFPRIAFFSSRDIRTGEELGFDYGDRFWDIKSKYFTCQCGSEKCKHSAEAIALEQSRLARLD
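Signal arises when biotinylated H3K9 peptide, once monomethylated, bridges streptavidin donor and antibody-captured acceptor beads. Enzyme at 20 nM was preincubated 15 min with test compounds; peptide 500 nM and SAM 20 uM then reacted for 2 h.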
Sfp inh – blocks B. subtilis Sfp PPTase activity | Potency, µM, inactives show largest response in the series, negative = inhibition, usual class: inhibitors | AID 1490 | 310,000 compounds, 3.5% hits | Q9F4F7 | Biochemical Sfp PPTase activity, qHTS;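 further: the enzyme is Sfp with the accession as filed and its product quenches rhodamine fluorescence; potency means the concentration at half of the fitted maximal effect; 0% = enzyme reaction without inhibitor and -100% = no enzyme wells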
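Compounds were incubated with enzyme (final 15 nM) for 15 min at room temperature before substrate addition started the reaction. Fluorescence at 525 nm excitation, 598 nm emission was recorded immediately and after 30 minutes.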
Tau fluor cs – counter-screen for tau fibril formation inhibitors. tau K18 P301L Alexa594 fluorescence, heparin fibrillization. Potency, µM (titrated, usually from 57.7 µM), without a hit: at the highest dose activity change, negative = decrease. 280,000 compounds, 0.93% hits. AID 1463; further: potency means the concentration at half of the fitted maximal effect; nearly all actives have a fitted effect of over 55% in size
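Human tau K18 P301L (15 uM unlabeled, 0.24 uM Alexa 594-labeled) in 100 mM sodium acetate pH 7 with 20 uM heparin, 6 hr at 37 C. ThT 30 uM added, 1 hr ambient; Alexa 594 FP and total fluorescence read at 555/632 nm.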
The depositor's hits bear a star; ! = a repeat was not active; [ ] = remark or other dose. Unless noted, the call rests on the fitted dose curve; in most records, active means well fitted curve in the direction sought with a large enough effect; inconclusive means small, poorly fitted or top-dose-only effect, or another doubt; inactive means no such curve, though single readings can be large; an effect the other way counts as inactive or inconclusive. Unless noted, on the % scale 0 is the no-effect control and ±100 the full control effect.

Results for CCCCN(CC)C(=O)Cn1nc(C)c2c(C)n(-c3ccccc3)nc2c1=O ?
Tau fibril FP: 10.0%; Tau fibril ThT: 6.3%; G9a inh: -2.6%[59 µM]; Tau fluor cs: 8.3%

Results for O=C1NCCCC1C(=O)N/N=C/c1cccc(O)c1 (centres undefined) ?
FBPA coupling cs: -1.5; Tau fibril FP: -16.5%; Tau fibril ThT: 10.5%; G9a inh: 13.5%[59 µM]; Sfp inh: 19.9%; Tau fluor cs: 1.8%

What do the screens show for `Cc1ccccc1NC(=O)c1cccc(Cn2cc(Br)c([N+](=O)[O-])n2)c1`?
FBPA coupling cs: -0.2; Tau fibril FP: -2.3%; Tau fibril ThT: 4.1%; G9a inh: 19.1%[12.7 µM]; Sfp inh: 0.8%; Tau fluor cs: -9.4%

Results for COc1ccc(C(=O)/C=C/C(=O)N(Cc2ccccc2OC)C(C(=O)NC2CCCCC2)c2ccncc2)c(O)c1 (centres undefined) ?
FBPA coupling cs: 1.5; Tau fibril FP: 11.9%; Tau fibril ThT: -7.6%; G9a inh: 12.5%[59 µM]; Sfp inh: 6.9%; Tau fluor cs: -1.6%

Results for C/C=C/C=C/C(=O)N1CC2(CC(c3cccc(NC(=O)CCCCC)c3)=NO2)C[C@H]1C(N)=O (some centres undefined) ?
FBPA coupling cs: -0.6; Tau fibril FP: -3.8%; Tau fibril ThT: 0.2%; G9a inh: inconclusive; Sfp inh: 22.4µM*; Tau fluor cs: 14.6%

How did COc1ccc(C2CC(=O)C(C=NCCN3CCN(C(C)=O)CC3)=C(O)C2)cc1 (centres undefined) do in these assays?
FBPA coupling cs: -0.3; Tau fibril FP: 4.5%; Tau fibril ThT: -5.3%; G9a inh: -11.8%[59 µM]; Sfp inh: 20.2%; Tau fluor cs: 0.8%

How did C=Cc1ccc(CN2C(=O)N(c3ccc(C)c(C)c3)S(=O)(=O)c3ccccc32)cc1 do in these assays?
Tau fibril FP: -14.6%; Tau fibril ThT: 2.7%; G9a inh: -6.3%[59 µM]; Tau fluor cs: -16.3%

How did COc1ccc(CN2CCN(CCCc3ccccc3)CC2)c(OC)c1 do in these assays?
FBPA coupling cs: -1.5; Tau fibril FP: inconclusive; Tau fibril ThT: -7.3%; G9a inh: 3.98µM*; Sfp inh: -22.6%; Tau fluor cs: -7.7%

Results for NS(=O)(=O)c1ccc(NC(=S)NCc2ccccc2)cc1 ?
FBPA coupling cs: -0.4; Tau fibril FP: -3.1%; Tau fibril ThT: -8.5%; G9a inh: 11.2µM*; Sfp inh: 56.2µM*; Tau fluor cs: -4.7%

How did Cc1cc(Br)cc(Br)c1OCC(=O)NNC(=O)c1ccoc1C do in these assays?
Sfp inh: 12.4%

How did O=C(NCc1ccccc1)c1nccnc1CO do in these assays?
FBPA coupling cs: 2.6; G9a inh: 12.5%; Sfp inh: 8.2%

How did Cc1nnc(SCC(=O)c2c(N)n(C)c(=O)n(C)c2=O)[nH]c1=O do in these assays?
FBPA coupling cs: 2.3; Tau fibril FP: 1.6%; Tau fibril ThT: 1.6%; G9a inh: -31.9%; Sfp inh: 2.5%; Tau fluor cs: 8.3%

How did Cc1ccccc1C(=O)Oc1ccc(-c2csnn2)cc1 do in these assays?
FBPA coupling cs: -2.0; Tau fibril FP: -12.0%; Tau fibril ThT: inconclusive; G9a inh: 51.7%; Sfp inh: 3.1%; Tau fluor cs: -21.6%

How did O=C(Nc1ccc(O)c2c(=O)cc(-c3ccccc3Cl)oc12)c1cc(Cl)cc(Cl)c1 do in these assays?
FBPA coupling cs: 6.7; Sfp inh: 56.2µM*

Results for CCN(CC)c1ccc(S(=O)(=O)N2CCOCC2)cc1NC(=O)C1CC1 ?
G9a inh: 9.1%[2.33 µM]

What do the screens show for `COc1ccc(C2CC(=O)Oc3c(C(CCN4CCCC(C)C4)c4ccc(N(C)C)cc4)c(OC)cc(OC)c32)cc1` (centres undefined)?
FBPA coupling cs: 2.0; Tau fibril FP: 11.3%; Tau fibril ThT: -7.5%; G9a inh: -119.9%[59 µM]; Sfp inh: 89.1µM*!; Tau fluor cs: -1.2%

Results for Cc1cc(C)c2ccc(NN)nc2c1O ?
FBPA coupling cs: -1.0; Tau fibril FP: -6.9%; Tau fibril ThT: inconclusive; G9a inh: 31.6µM*; Sfp inh: 50.1µM*; Tau fluor cs: inconclusive

Bioassay records deposited in PubChem by National Center for Advancing Translational Sciences (NCATS).
